Compounds with a hit are over-represented: about 8.9% of the library has one in this group of screens.
MCF10A rereplic: induces DNA re-replication in MCF 10a normal breast cells. Potency, µM (series often up to 46.1 µM), usual class: activators. 350,000 tested, 2.9% active. MCF 10A DNA re-replication, Hoechst nuclear intensity, 48 h; also: nearly all actives have a fitted effect of over 50% in size
SW480 rerep: DNA re-replication induction in SW480 cells | SW480 DNA re-replication, Hoechst DNA content imaging, 48 h | Potency, µM (highest dose often 46.1 µM), hits mostly activators | 340,000 tested, 1.8% active; also: nearly all actives have a fitted effect of over 55% in size
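Cells (250 per well) received 23 nL compound or DMSO by pin tool and were kept 48 hr at 37 C, 5% CO2. Nuclei were then stained with Hoechst for 40 min and scanned for DNA content.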
KB-3-1 cytotox: KB-3-1 parental cell cytotoxicity; KB-3-1 viability, CellTiter-Glo ATP luminescence, 72 h; Potency, µM (top dose mostly 46.1 µM), most hits filed as cytotoxic; 400,000 tested, 1.4% active; AID 1347075; also: nearly all actives have a fitted effect of over 60% in size
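Viability of parental KB-3-1 cells, measured by CellTiter-Glo luminescence, followed a 72 h incubation at 37 °C with pinned compounds in phenol-red-free DMEM containing 10% FBS.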
DRD3 antagonist: antagonists of human D3 dopamine receptor. max response, negative = inhibition, %. AID 652054. D3R cells, DiscoveRx beta-arrestin luminescence, antagonist mode; active compounds read low. 360,000 tested, 2.5% active. P35462; in the data active = max response below about -50%; inconclusive = no clear call, values can overlap the other calls
Target sequence (P35462 whole entry, looked up): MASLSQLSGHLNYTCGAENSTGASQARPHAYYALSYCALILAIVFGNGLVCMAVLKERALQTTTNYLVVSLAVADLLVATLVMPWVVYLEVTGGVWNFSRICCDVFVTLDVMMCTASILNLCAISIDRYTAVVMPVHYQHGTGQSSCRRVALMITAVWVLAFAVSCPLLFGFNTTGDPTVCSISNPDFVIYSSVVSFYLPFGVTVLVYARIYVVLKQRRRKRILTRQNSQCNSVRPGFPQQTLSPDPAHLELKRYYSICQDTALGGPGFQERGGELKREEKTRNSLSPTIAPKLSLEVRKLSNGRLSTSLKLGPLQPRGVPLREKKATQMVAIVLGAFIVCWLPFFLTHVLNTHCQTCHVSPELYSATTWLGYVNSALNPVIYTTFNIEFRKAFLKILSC
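Cells plated overnight at 1500 cells/well, then exposed to library compounds with dopamine controls for 90 minutes at 37 degrees C. DiscoveRx reagent added for 30–60 minutes at room temperature; luminescence read, quantitative HTS format.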
KB-V1 cytotox: kills drug-selected multidrug resistant KB-V1 cells; KB-V1 MDR cells viability, CellTiter-Glo, 72 h; 400,000 tested, 3.4% active; Potency, µM (top dose mostly 46.1 µM), most hits filed as cytotoxic; also: nearly all actives have a fitted effect of over 60% in size
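KB-V1, DMEM (no phenol red) + 10% FBS; cpd pin-transferred, titration series; 72 h, 37 degrees C; CellTiter-Glo, luminescence. Data normalized, curve-fit.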
D3 ag: activates the human D3 dopamine receptor. 410,000 tested, 0.58% active. max activation, %. P35462. D3R DiscoveRx beta-arrestin cells, luminescence, 90 min; in the data active = max activation above about 30%
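Cells at 1500/well, incubated overnight, then treated with pinned compounds (dopamine as control) for 90 min at 37 degrees C. DiscoveRx reagent added for 30 - 60 minutes at room temperature; luminescence read.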
Large screens that a line does not name were inactive; ! = not active in a repeat. Unless noted, calls follow the shape of the dose curve; as a rule, active = well fitted curve in the direction sought with a large enough effect; inconclusive = small, poorly fitted or top-dose-only effect, or another doubt; inactive = no such curve, though single readings can be large; an effect the other way counts as inactive or inconclusive.

O=C(c1ccccc1)c1ccc(Oc2ccc([N+](=O)[O-])cc2[N+](=O)[O-])cc1	MCF10A rereplic 11.6µM, SW480 rerep 3.26µM, KB-3-1 cytotox inconclusive, KB-V1 cytotox inconclusive
CSc1cc(-c2ccccc2)n(Cc2ccccc2Cl)c(=O)c1C#N	MCF10A rereplic 3.66µM, SW480 rerep 6.51µM, KB-3-1 cytotox 4.61µM, KB-V1 cytotox inconclusive
C/C=C/COC(=O)c1[nH]c2c(c1C)C(=O)CC(c1ccco1)C2 (configuration not stated)	MCF10A rereplic inconclusive, SW480 rerep inconclusive
CCCOc1ccc(NC(=O)C2CC(=O)N/C(=N/N=C(\C)CCc3ccc4c(c3)OCO4)S2)cc1 (configuration not stated)	MCF10A rereplic inconclusive
CCOc1ccc(-c2nn(CC(=O)NC3CCCCC3)c3c2cnc2ccc(C)cc23)cc1	none (no result: MCF10A rereplic, SW480 rerep, DRD3 antagonist)
O=C(NCC(=O)N1CCN(C/C=C/c2ccccc2)CC1)c1ccc(Br)cc1	KB-V1 cytotox inconclusive
COc1ccc(/C=C/C(=O)NC2CCCCCCC2)cc1S(=O)(=O)N1CCOCC1	MCF10A rereplic inconclusive, KB-3-1 cytotox inconclusive, KB-V1 cytotox 23µM (no result: SW480 rerep)
Cc1ccc(OCC(=O)Nc2ccc3nc(SCCOc4ccccc4)sc3c2)cc1	none (no result: MCF10A rereplic, SW480 rerep, DRD3 antagonist)
CCc1nonc1NC(=O)c1oc2c(C)c(C)ccc2c1C	DRD3 antagonist -52
COc1ccc(NC(=O)C2CCN(C(=O)Nc3ccccc3)CC2)cc1S(=O)(=O)N(C)C	DRD3 antagonist -67
CCC1(C)Cc2ccccc2-c2nc(NN)[nH]c(=O)c21 (configuration not stated)	none
Cn1c(CSc2nc3ccccc3s2)nc2ccccc21	KB-V1 cytotox inconclusive
COCc1cc(S(=O)c2ccc(Cl)cc2)nc(C)n1 (configuration not stated)	MCF10A rereplic 15µM, SW480 rerep inconclusive, DRD3 antagonist inconclusive
COc1cc2[nH]c(=O)n(CCC(=O)NCCCN3CCN(c4ccccc4F)CC3)c(=O)c2cc1OC	DRD3 antagonist inconclusive, D3 ag 30.4
COc1ccccc1C(c1nnnn1Cc1ccccc1)N1CCN(c2nc3ccccc3s2)CC1 (configuration not stated)	none
O=C(Nc1ccc(-c2nc3ccccc3o2)cc1)C1CCCO1 (configuration not stated)	KB-3-1 cytotox inconclusive, KB-V1 cytotox 10µM
O=C1CC(c2ccccc2)CC(O)=C1C=Nc1ccccc1Cl (configuration not stated)	DRD3 antagonist -81
Cc1ccc(C)c(N2CCN(S(=O)(=O)c3ccc4[nH]c5c(c4c3)CCCCC5)CC2)c1	KB-V1 cytotox inconclusive (no result: MCF10A rereplic, SW480 rerep, DRD3 antagonist)
COc1cc2[nH]c(=O)n(CCCCCC(=O)NCCCN3CCOCC3)c(=O)c2cc1OC	none
CCNc1nc(SCCOc2ccc(C)cc2)nc(N(C)C)n1	MCF10A rereplic inconclusive, KB-3-1 cytotox inconclusive, KB-V1 cytotox inconclusive
COCCNC(=O)CCCn1c(SCC(=O)Nc2cccc(C)c2)nc2c(sc3ccccc32)c1=O	none (no result: MCF10A rereplic, SW480 rerep, KB-3-1 cytotox, DRD3 antagonist, KB-V1 cytotox)
COc1ccc(NC(=O)Cn2ncc3c([nH]c4ccccc43)c2=O)cc1Cl	KB-V1 cytotox inconclusive (no result: MCF10A rereplic, SW480 rerep, DRD3 antagonist)
O=C1NC(=O)[C@H]2[C@@H]1[C@@H]1C=C[C@H]2C1	none (no result: MCF10A rereplic, SW480 rerep, KB-3-1 cytotox, DRD3 antagonist, KB-V1 cytotox)
CC(C)c1c(C(=O)N/N=C/c2cccc(OCc3ccccc3)c2)nnn1-c1nonc1N	MCF10A rereplic 16µM, D3 ag 40
Brc1cc2c(cc1C1Nc3ccccc3C3C=CCC31)OCO2 (configuration not stated)	MCF10A rereplic inconclusive, SW480 rerep 16µM, KB-3-1 cytotox inconclusive, KB-V1 cytotox inconclusive
CCCC(=O)NC(c1cccs1)c1cc(Cl)c2cccnc2c1O (configuration not stated)	SW480 rerep 1.3µM, KB-3-1 cytotox inconclusive
Cn1c(NCCCN2CCOCC2)nc2c1c(=O)n(Cc1ccc(Cl)c(Cl)c1)c(=O)n2C	MCF10A rereplic inconclusive, KB-V1 cytotox 14.6µM
Cn1cnc([N+](=O)[O-])c1S(=O)(=O)Oc1ccccc1	MCF10A rereplic 7.3µM, SW480 rerep 4.1µM, KB-3-1 cytotox inconclusive, DRD3 antagonist -84, KB-V1 cytotox inconclusive
COC(=O)CC(=O)CSc1nc2c(cc1C#N)CCCCC2	MCF10A rereplic inconclusive
CSc1ncc(Cl)c(C(=O)Nc2c(C(=O)c3ccc(C)c(F)c3)oc3ccccc23)n1	none (no result: MCF10A rereplic, SW480 rerep, DRD3 antagonist)
CCc1cc(=S)n2c([nH]c3ccccc32)c1C#N	MCF10A rereplic inconclusive, SW480 rerep inconclusive, KB-3-1 cytotox inconclusive, KB-V1 cytotox 5.8µM
O=C(NCc1cccnc1)/C(=C/c1ccc([N+](=O)[O-])cc1)NC(=O)c1ccccc1	D3 ag 31
CC(/C=C/c1ccccc1)=N\NC(N)=S	KB-3-1 cytotox inconclusive, KB-V1 cytotox 18.4µM
Cc1cccc(C)c1Nc1nnc(SCc2nc3ccccc3c(=O)[nH]2)s1	MCF10A rereplic inconclusive, SW480 rerep inconclusive
Cc1cc(C)cc(N2CCCC2=O)c1	none
C[n+]1ccnc2cc(Cl)ccc21	KB-3-1 cytotox 4.1µM, KB-V1 cytotox 5.8µM (no result: MCF10A rereplic, SW480 rerep, DRD3 antagonist, D3 ag)
CC1CC(NC(=O)c2c(O)nc3sccn3c2=O)CC(C)(C)C1 (configuration not stated)	SW480 rerep inconclusive, KB-V1 cytotox 18.4µM
CN(C(=O)CSc1nc2ccc(NC(=O)COc3ccc(Cl)cc3)cc2s1)c1ccccc1	KB-3-1 cytotox inconclusive, KB-V1 cytotox 21µM (no result: MCF10A rereplic, SW480 rerep, DRD3 antagonist)
C=CCn1c(-c2ccccc2)n[nH]c1=S	none
O=C(CN1CCCCC1)Nc1cccc([N+](=O)[O-])c1	DRD3 antagonist -62.1
Cc1ccc(SCc2cn3c(C)csc3n2)cc1	DRD3 antagonist -53
CC(C)NC(=O)c1ccc(-c2cccc(C(F)(F)F)c2)o1	none
CCn1c(SCC(N)=O)nnc1-c1ccc2[nH]c(C)c(C)c2c1	KB-3-1 cytotox 5.8µM, KB-V1 cytotox 21µM
CCC(C)NCCOCCOc1ccc(Cl)c(C)c1C (configuration not stated)	SW480 rerep inconclusive, KB-3-1 cytotox inconclusive, DRD3 antagonist -64, KB-V1 cytotox inconclusive
CC(=O)c1ccccc1OCCCCN1CCCCC1	SW480 rerep inconclusive, DRD3 antagonist -77
O=C1CC(c2ccccc2)CC(O)=C1C=Nc1ccc(Cl)cc1 (configuration not stated)	MCF10A rereplic inconclusive, SW480 rerep inconclusive, DRD3 antagonist inconclusive
COc1ccc(C(=O)OCC(=O)NC(=O)NC2CCCC2)c(O)c1	none

Screening data from PubChem.
